# HT1080 IDH1KD tx = toxicity to HT-1080 IDH1 knockdown cells (counter line). HT-1080 IDH1 knockdown viability, ATP luminescence, 48 h. Potency, µM (top dose mostly 46.1 µM), inactives show at the top dose activity, negative = toxicity, usual class: cytotoxic. hit rate 2% among 360,000;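 further: 0% = DMSO wells and -100% = cell-free medium wells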
#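 After a 2 h attachment period, IDH1KD HT-1080 cells took pin-transferred compound for 48 h at 37 °C; ATP-based luminescence after 10 min room-temperature reagent incubation reported viability.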
# TDP1 cell noCPT = qHTS for Inhibitors of human tyrosyl-DNA phosphodiesterase 1 (TDP1): qHTS in cells in absence of CPT. hit rate 15% among 420,000. Potency, µM (series often up to 46.2 µM), inactives show at the highest dose activity change, negative = growth inhibition, hits mostly inhibitors. DT40 Tdp1-/- hTDP1 cells, no CPT, ATP luminescence, 48 h. AID 686978, 2013; further: nearly all actives have a fitted effect of over 55% in size
#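 Growth kinetics read by CellTiter-Glo luminescence after ≥48 hr at 37 °C. Cells: DT40 Tdp1-/- stably carrying human TDP1, 400 per well, compound exposure in the absence of CPT (DMSO vehicle).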
# KB-3-1 cytotox = KB-3-1 parental cell cytotoxicity. KB-3-1 viability, CellTiter-Glo ATP luminescence, 72 h. hit rate 1.4% among 400,000. Potency, µM (series often up to 46.1 µM), usual class: cytotoxic; further: nearly all actives have a fitted effect of over 60% in size
#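 Multi-concentration cytotoxicity screen in KB-3-1 cells grown in DMEM lacking phenol red with 10% FBS. After 72 h at 37 °C with compound, ATP-dependent luminescence was recorded.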
# KB-V1 MDR tox = KB-V1 MDR subline cytotoxicity; KB-V1 MDR cells viability, CellTiter-Glo, 72 h; Potency, µM (highest dose often 46.1 µM), most hits filed as cytotoxic; hit rate 3.4% among 400,000; AID 1347076; further: nearly all actives have a fitted effect of over 60% in size
#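 Cytotoxicity via CellTiter-Glo luminescence after 72 h compound exposure at 37 degrees C. Cells: drug-selected KB-V1 line, DMEM phenol-red free plus 10% FBS. Compounds tested at multiple concentrations; normalized data fitted to concentration-effect curves.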
# TDP1 cell CPT = growth inhibition of DT40 Tdp1-/-;hTDP1 cells with camptothecin (screen for TDP1 inhibitors); chicken DT40 Tdp1-/-;hTDP1 cells + 20 nM CPT, ATP luminescence, 48 h; Potency, µM (doses to about 46.2 µM), for the others: at the top dose activity change, negative = growth inhibition, usual class: inhibitors; hit rate 12% among 420,000; AID 686979; further: nearly all actives have a fitted effect of over 55% in size
#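 Cell growth measured by CellTiter-Glo luminescence after a minimum 48 h, 37 C compound exposure with 20 nM CPT in Tdp1-knockout DT40 cells stably expressing hTDP1, seeded 400/well; qHTS titration format.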
# HT1080NT lethal = kills 2HG-producing HT-1080-NT fibrosarcoma cells; HT-1080-NT fibrosarcoma viability, CellTiter-Glo ATP luminescence, 48 h; hit rate 1.6% among 360,000; AID 686970; Potency, µM (doses to about 46.1 µM), inactives show at the highest dose activity, negative = less viability, most hits filed as cytotoxic;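 further: NT is the 2HG producing partner of a matched IDH1 knockdown line; 0% = DMSO-treated cells and -100% = media-only wells without cells; nearly all actives have a fitted effect of over 55% in size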
#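 Toxicity toward the 2HG-producing NT line was scored as %Activity, normalised to DMSO and no-cell wells, from CellTiter-Glo luminescence after 48 hours' treatment.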
# * marks the source's active call; other numbers are inactive results; i = inactive; ? = inconclusive; · = not tested or not shown; [ ] = dose if it differs, or a comment. Hits are enriched below; roughly 19% of the tested compounds scored in any of these assays. The call rests on the fitted dose curve; in most records, active means well fitted curve in the direction sought with a large enough effect; inconclusive means small, poorly fitted or top-dose-only effect, or another doubt; inactive means no such curve, though single readings can be large; an effect the other way counts as inactive or inconclusive. Unless noted, on the % scale 0 is the no-effect control and ±100 the full control effect; potency means the concentration at half of the fitted maximal effect.
SMILES,HT1080 IDH1KD tx,TDP1 cell noCPT,KB-3-1 cytotox,KB-V1 MDR tox,TDP1 cell CPT,HT1080NT lethal
O=c1cc(O)c(-c2ccc(Cl)cc2)c(Cl)[nH]1,-4.1%,6.0%,i,i,-4.8%,-4.7%
CC(=O)Nc1ccc(NC(=O)CSc2nnc(N)n2-c2ccccc2)cc1,20.3%,-3.6%,?,?,11.0%,3.6%
Cc1ccc(C(=O)OCC(=O)N2CCC(c3ccccc3)=N2)cc1,10.4%,?,i,i,?,5.4%
COc1ccc(C(=O)c2cc([N+](=O)[O-])ccc2N2CCCC2)cc1,3.26µM*,5.17µM*,?,?,3.26µM*,3.26µM*
O=C(NNc1ccccc1)C(CCO)C(=O)NNc1ccccc1,6.51µM*,1.5%,i,i,-4.7%,7.31µM*
O=C(CCS(=O)(=O)c1ccccc1)Nc1nc2ccc(F)cc2s1,-10.4%,13µM*,?,i,11.6µM*,-14.6%
C=CCNC(=O)CSc1nnc(-c2cccc(S(=O)(=O)N3CCOCC3)c2)o1,5.3%,-1.5%,i,i,5.9%,2.8%
Cc1cccc(NC2=C(NCCO)C(=O)c3ccccc3C2=O)c1,-29.2%,20.6µM*,?,i,16.4µM*,?
COc1ccc(Cl)cc1CC=NNC(=O)c1cccc(C)c1O,-26.4%,13µM*,i,i,13µM*,0.7%
CCOC(=O)[C@H]1[C@H]2COc3ccc(OC)cc3[C@@H]2N2C(=O)CN(Cc3ccco3)C(=O)[C@@]12C,26.0%,-25.6%,i,i,?,27.4%
CCCn1c(=N)n(CC(O)COc2cccc(C)c2)c2ccccc21 (centres undefined),?,14.6µM*,?,14.6µM*,16.4µM*,-17.9%
OC(c1cc(F)cc(Cl)c1)c1ncc(-c2ccccc2Cl)[nH]1 (centres undefined),?,?,i,i,?,-22.3%
Nc1nonc1C(=Nc1ccc(Br)cc1)NO,-15.1%,?,i,i,25.9µM*,-4.0%
O=C(COC(=O)Cc1c(F)cccc1Cl)NC(=O)Nc1ccccc1F,-10.4%,-1.6%,i,i,4.9%,5.1%
CC12CCC(C(=O)Nc3ccccc3Cl)([C@H](Br)C1=O)C2(C)C (some centres undefined),6.8%,2.3%,i,i,9.0%,1.4%
CC(=O)N[C@@H](Cc1ccc(O)cc1)C(=O)O,·,-4.9%,·,·,-3.4%,·
CCN1CCN(CCCNC(=O)c2cnn(-c3ccccc3)c2C2CCN(C(=O)OC(C)(C)C)CC2)CC1,·,0.5%,i,i,-9.9%,·
CC(OC(=O)c1nc(Cl)ccc1Cl)C(=O)Nc1ccccc1F (centres undefined),5.7%,-2.7%,i,i,18.3%,6.1%
COc1ccc(-c2csc(NC(=S)NC(=O)c3cccs3)n2)cc1Br,-0.4%,?,?,?,?,6.1%
O=S1(=O)N=C(Nc2ccc(O)cc2)c2ccccc21,5.5%,5.0%,i,i,4.7%,14.9%
CC(=O)c1ccc(OCCCC(=O)Nc2ccc(Cl)c(S(=O)(=O)N3CCOCC3)c2)cc1,-17.4%,20.6µM*,?,i,16.4µM*,-5.3%
C=CCc1ccc(OCCCCN2CC(C)CC(C)C2)c(OC)c1 (centres undefined),-5.6%,20.6µM*,i,i,16.4µM*,-0.8%
O=S(=O)(c1ccc2c(c1)OCCO2)N1CCC(c2nc3ccccc3[nH]2)CC1,?,?,?,14.6µM*,?,-5.3%
CCCCCCCn1c(=N)n(CC(=O)c2ccco2)c2ccccc21,?,?,?,?,20.6µM*,?
CCOc1ccc(C(=O)C[n+]2cccc3cc(C)ccc32)cc1,-28.2%,?,?,i,?,-26.6%
SMILES,HT1080 IDH1KD tx,TDP1 cell noCPT,KB-3-1 cytotox,KB-V1 MDR tox,TDP1 cell CPT,HT1080NT lethal
COc1ccc(CCNC(=O)c2ccc(-n3c(C)cc4c3CCC(C)C4)cc2)cc1OC (centres undefined),·,20.6µM*,i,i,?,·
CC(C)(C)NS(=O)(=O)c1ccc2nc(NC(=O)Cc3cccs3)sc2c1,?,14.6µM*,?,?,?,?
COc1cccc(C(=O)Nc2ccccc2C(=O)OCc2cc(=O)n3nc(C4CC4)sc3n2)c1,·,-2.0%,i,i,3.5%,·
O=C1NC[C@@H](CCCCN2C[C@H](Cc3ccc(O)cc3)N(CC3CCCCC3)C(=O)C2=O)N(CCC2CCCCC2)C1=O,-10.6%,-10.7%,i,?,3.2%,-12.2%
CCOC(=O)c1cccc(NC(=O)c2cc3c(=O)n(Cc4cccnc4)ccc3nc2C)c1,·,?,i,i,?,·
CC1(C(=O)NS(=O)(=O)c2ccc(F)cc2F)CCN1C(=O)CC1CCCC1 (centres undefined),15.2%,0.0%,i,i,0.4%,20.6%
CC(C)(C)n1ncc2c(=O)n(Cc3ccc(Cl)c(Cl)c3)cnc21,10.3%,9.6%,i,i,5.9%,13.1%
CCc1nc2c(cnn2-c2ccc(Cl)cc2)c(=O)n1-c1ccc(OC)cc1,?,?,?,i,?,?
Cc1cc(C)cc(NC(=O)CSCc2cc(=O)c3cc(Cl)ccc3[nH]2)c1,·,-0.7%,i,i,7.9%,·
Cc1ccc(C(=O)O/N=C(\N)c2cccc([N+](=O)[O-])c2)cc1,-10.5%,-15.4%,i,i,-29.6%,1.7%[9.24 µM]
O=S1(=O)N[C@H](Cc2ccccc2)COc2cc(N3CCC[C@@H]3CO)ccc21,23.1µM*,?,20.6µM*,i,?,?
CCOC(=O)c1c(C)nc2sc3c(=O)n(-c4ccc(C(C)=O)cc4)nnc3c2c1-c1ccc(Cl)cc1,5.7%,16.4µM*,?,?,?,9.4%
COc1ccc(NC(=O)CSc2nc(-c3ccccc3)nc3c2Cc2c(CO)cnc(C)c2O3)cc1Cl,·,4.6%,i,i,7.1%,·
COc1ccc2c(c1)CC(C(=O)NCCN1CCN(c3ccccc3F)CC1)CO2 (centres undefined),·,?,i,i,?,·
COc1ccc2c(Sc3ccccc3)c(C(=O)NCCN(C)C)[nH]c2c1,·,?,?,i,?,·
Cc1nc(-c2ccc(S(=O)(=O)Nc3ccccc3C)cc2)co1,?,-19.5%,i,i,?,0.1%
O=[N+]([O-])c1cc(Cl)cc(/C=N\Nc2ccccn2)c1O,?,5.17µM*,?,i,5.17µM*,?
